Results filed as inconclusive are left out. Entries that show only a call come without a potency. Calls of active or inactive are those of the source. The call rests on the fitted dose curve; in most records, active means well fitted curve in the direction sought with a large enough effect; inconclusive means small, poorly fitted or top-dose-only effect, or another doubt; inactive means no such curve, though single readings can be large; an effect the other way counts as inactive or inconclusive.
biological target: Cytochrome P450 3A4 (Homo sapiens) (UniProt P08684); experiment: qHTS Assay for Inhibitors and Substrates of Cytochrome P450 3A4 (AID 884); details: recombinant CYP3A4, Luciferin-PPXE luminescence; series mostly up to 57.1 µM; further: nearly all actives have a fitted effect of over 50% in size; further: potency means the concentration at half of the fitted maximal effect
Method in brief: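 20 nM human CYP3A4 with 25 uM Luciferin-PPXE (at KM) in 200 mM KPO4, preincubated 10 min with compound; NADPH regeneration started a 60 min RT reaction. Luciferin detected by luminescence, normalized to 57 uM ketoconazole as full inhibition.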

Chain of Cytochrome P450 3A4 (Homo sapiens) (P08684 whole entry, looked up): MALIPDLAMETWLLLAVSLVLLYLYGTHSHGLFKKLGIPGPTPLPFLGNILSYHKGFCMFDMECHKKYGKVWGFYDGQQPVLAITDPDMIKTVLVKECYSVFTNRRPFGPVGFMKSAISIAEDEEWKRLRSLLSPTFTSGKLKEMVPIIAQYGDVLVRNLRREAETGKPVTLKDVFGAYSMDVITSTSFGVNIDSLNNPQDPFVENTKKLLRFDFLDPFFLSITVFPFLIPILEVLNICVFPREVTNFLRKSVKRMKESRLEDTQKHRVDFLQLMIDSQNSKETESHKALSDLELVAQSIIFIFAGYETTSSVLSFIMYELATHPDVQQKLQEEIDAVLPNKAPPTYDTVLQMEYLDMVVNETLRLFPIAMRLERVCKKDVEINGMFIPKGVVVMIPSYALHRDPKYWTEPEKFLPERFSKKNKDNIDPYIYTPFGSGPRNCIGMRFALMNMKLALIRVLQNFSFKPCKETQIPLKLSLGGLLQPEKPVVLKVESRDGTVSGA

Question: With `COc1cccc(-c2nccc(NCc3cccnc3)n2)c1` as the compound, how does the Potency read?
Answer: 1.26 µM (active)

Question: How did the Potency turn out when `COc1ncc2nc(-c3cccs3)c(=O)n(Cc3ccc(F)cc3)c2n1` was run?
Answer: 3.16 µM (active)

Question: `COc1ccc(CNc2ccnc(-c3c(C)noc3C)n2)c(OC)c1` was tested. Which Potency did it give?
Answer: 2.51 µM (active)

Question: For `Cc1cnc(CNc2ncnc3ccc(-c4ccc5c(c4)OCO5)cc23)cn1`, which Potency is on record?
Answer: 2.51 µM (active)

Question: How did the Potency turn out when `COc1ccccc1CNc1cc(-c2ccccc2C(F)(F)F)ncn1` was run?
Answer: inactive

Question: For `COc1ccc(CNc2ccnc(-c3ccccc3OC)n2)c(OC)c1`, which Potency is on record?
Answer: 6.31 µM (active)

Question: `Cn1c(=O)c(-c2ccc(F)cc2)nc2cnc(N3CCOCC3)nc21` was tested. Which Potency did it give?
Answer: inactive

Question: With `N#Cc1ccccc1-c1ccc2ncnc(NC3CC3)c2c1` as the compound, how does the Potency read?
Answer: 2 µM (active)

Question: Which Potency does the source give for `COc1ccccc1-c1cncnc1NCc1cnc(C)cn1` here?
Answer: 1.26 µM (active)

Question: `Cc1cnc(CNc2nc(-c3ccccc3C(F)(F)F)nc3ccccc23)cn1` was tested. Which Potency did it give?
Answer: 5.01 µM (active)

Question: `c1ccc(CNc2ncncc2-c2cccnc2)cc1` was tested. Which Potency did it give?
Answer: 1.26 µM (active)

Question: For `Cc1ccccc1-c1cncnc1NCc1cccnc1`, which Potency is on record?
Answer: 0.631 µM (active)

Question: How did the Potency turn out when `CN(C)c1ccc(-c2cncnc2N(C)Cc2ccco2)cc1` was run?
Answer: 0.631 µM (active)

Question: Which Potency does the source give for `COc1ncc2nc(-c3cn(C)c4ccccc34)c(=O)n(CCC#N)c2n1` here?
Answer: 6.31 µM (active)

biological target: Cytochrome P450 3A4 (Homo sapiens) (UniProt P08684); experiment: qHTS Assay for Activators of Cytochrome P450 3A4 (AID 885); details: recombinant CYP3A4, Luciferin-PPXE luminescence, 60 min; series mostly up to 57.1 µM; further: nearly all actives have a fitted effect of over 65% in size
Method in brief: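 20nM CYP3A4 + 25uM Luciferin-PPXE (=KM), 200mM KPO4; cpd 10 min RT; NADPH regen, 60 min RT; stop w/ detection buffer, 20 min; luminescence. Normalized to 57 uM ketoconazole.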

Question: With `CCNc1ncc2nc(-c3cn(C)c4ccccc34)c(=O)n(Cc3ccc(F)cc3)c2n1` as the compound, how does the Potency read?
Answer: inactive

Question: Which Potency does the source give for `COc1cccc(-c2nccc(NCc3cccnc3)n2)c1` here?
Answer: inactive

Question: For `COc1ccc(-c2nc3cnc(OC)nc3n(C)c2=O)cc1`, which Potency is on record?
Answer: inactive

Question: With `COc1ncc2nc(-c3cccs3)c(=O)n(Cc3ccc(F)cc3)c2n1` as the compound, how does the Potency read?
Answer: inactive

Question: For `COc1cccc(Cn2c(=O)cnc3cnc(OC)nc32)c1`, which Potency is on record?
Answer: inactive

Question: For `COCCn1c(=O)c(-c2cccs2)nc2cnc(OC)nc21`, which Potency is on record?
Answer: inactive

Question: Which Potency does the source give for `COc1ccc(CNc2ccnc(-c3c(C)noc3C)n2)c(OC)c1` here?
Answer: inactive

Question: With `COc1cccc(Cn2c(=O)cnc3cnc(OCc4ccccc4)nc32)c1` as the compound, how does the Potency read?
Answer: inactive

Question: `Cc1cnc(CNc2ncnc3ccc(-c4ccc5c(c4)OCO5)cc23)cn1` was tested. Which Potency did it give?
Answer: inactive

Question: With `CNc1nc(-c2c(C)noc2C)nc2ccccc12` as the compound, how does the Potency read?
Answer: inactive

Question: Which Potency does the source give for `N#Cc1cccc(-c2nccc(NCc3ccccc3)n2)c1` here?
Answer: inactive

Question: Which Potency does the source give for `COc1cccc(Cn2c(=O)c(-c3cccs3)nc3cnc(OCc4ccccc4)nc32)c1` here?
Answer: inactive

Question: `c1ccc(CNc2ncncc2-c2ccc3c(c2)OCO3)cc1` was tested. Which Potency did it give?
Answer: inactive

Question: `COc1ccc(CNc2ccnc(-c3ccccc3OC)n2)c(OC)c1` was tested. Which Potency did it give?
Answer: inactive

Question: With `N#Cc1ccccc1-c1ccc2ncnc(NC3CC3)c2c1` as the compound, how does the Potency read?
Answer: inactive

Question: `COc1cccc(Cn2c(=O)c(-c3cccs3)nc3cncnc32)c1` was tested. Which Potency did it give?
Answer: inactive

Question: For `O=c1c(-c2ccc(F)cc2)nc2cncnc2n1-c1ccccc1`, which Potency is on record?
Answer: inactive

Question: For `COc1ccccc1-c1cncnc1NCc1cnc(C)cn1`, which Potency is on record?
Answer: inactive

Question: For `CN(C)Cc1ccccc1-c1nc(NC2CC2)c2ccccc2n1`, which Potency is on record?
Answer: inactive

Question: Which Potency does the source give for `CCNc1ncc2nc(-c3ccccc3)c(=O)n(CCOC)c2n1` here?
Answer: inactive

Question: How did the Potency turn out when `CN(Cc1ccco1)c1ncnc2ccc(-c3ccccc3C#N)cc12` was run?
Answer: inactive

Question: `Cc1cnc(CNc2nc(-c3ccccc3C(F)(F)F)nc3ccccc23)cn1` was tested. Which Potency did it give?
Answer: inactive

Question: How did the Potency turn out when `CS(=O)(=O)Nc1cccc(-c2nccc(Nc3ccc(F)cc3)n2)c1` was run?
Answer: inactive

Question: For `CCNc1ncc2nc(-c3cc(F)cc(F)c3)c(=O)n(CCc3ccccc3)c2n1`, which Potency is on record?
Answer: inactive

Question: `COc1cccc(-c2cc(NCc3ccccc3)ncn2)c1` was tested. Which Potency did it give?
Answer: inactive

Question: Which Potency does the source give for `c1ccc(CNc2ncncc2-c2cccnc2)cc1` here?
Answer: inactive

Question: Which Potency does the source give for `N#Cc1cccc(-c2nccc(NCc3cccs3)n2)c1` here?
Answer: inactive

Question: Which Potency does the source give for `Cc1ccccc1-c1cncnc1NCc1cccnc1` here?
Answer: inactive

Question: For `COc1ccc(Oc2ncc3nc(-c4cn(C)c5ccccc45)c(=O)n(C)c3n2)cc1`, which Potency is on record?
Answer: inactive

Question: With `CN(C)c1ccc(-c2cncnc2N(C)Cc2ccco2)cc1` as the compound, how does the Potency read?
Answer: inactive

Question: `COc1ncc2nc(-c3cn(C)c4ccccc34)c(=O)n(CCC#N)c2n1` was tested. Which Potency did it give?
Answer: inactive

Source: PubChem BioAssay (NCATS)
